Experimental data reported in PubChem BioAssay (EPA / NIEHS).
Several values for one entry are separate records, joined by “and”; a condition that tells them apart may be missing. Identical values can stand only once. Some structures have more than one record in an assay (separate samples or runs), and their calls can disagree. Activity calls are given as the source filed them. How the source made its calls: active means hit-call score of the fitted dose curve at least 0.9, where 1 is the maximum; inactive means score below 0.9.

How the values were obtained:
[1] = read-out: Interferon-gamma inducible Protein 10 (IP10), CXCL10 (gene 3627); experiment: BSK_BE3C_IP10: BioMAP Diversity Plus: BE3C Assay for Interferon-gamma inducible Protein 10 (IP10) Biomarker Activity (AID 2283034); conditions: primary human bronchial epithelial cells; actives raise or lower the signal
Method in brief: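 Using primary human bronchial epithelial cultures, the assay captures IP-10 by ELISA one day (24 h) after exposure. Parallel SRB staining of total protein flags overt cytotoxicity. Fits run bidirectionally relative to DMSO.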

[2] = read-out: Monokine induced gamma interferon (MIG), CXCL9 (gene 4283); experiment: BSK_BE3C_MIG: BioMAP Diversity Plus: BE3C Assay for Monokine induced gamma interferon (MIG) Biomarker Activity (AID 2283035); conditions: primary human bronchial epithelial cells; actives raise or lower the signal;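 further: MIG protein measured by ELISA in BE3C cultures after 24 h of dosing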
Method in brief: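 Primary human bronchial epithelial cells treated for 24 h; MIG levels measured by ELISA, fitted bidirectionally versus DMSO. Parallel SRB total-protein staining assessed cytotoxicity.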

[3] = read-out: Transforming growth factor beta 1 (TGFb1), TGFB1 (gene 7040); experiment: BSK_BE3C_TGFb1: BioMAP Diversity Plus: BE3C Assay for Transforming growth factor beta 1 (TGFb1) Biomarker Activity (AID 2283036;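 on outcome: TGF-b1 protein level measured by ELISA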); conditions: primary human bronchial epithelial cells; actives raise or lower the signal
Method in brief: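 In this human primary bronchial epithelial system, an ELISA quantified TGF-b1 one day after dosing. Endpoint changes in either direction were fitted relative to DMSO.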

[4] = read-out: Plasminogen activator inhibitor-1 (PAI1), SERPINE1 (gene 5054); experiment: BSK_BE3C_PAI1: BioMAP Diversity Plus: BE3C Assay for Plasminogen activator inhibitor-1 (PAI1) Biomarker Activity (AID 2283037); conditions: primary human bronchial epithelial cells; actives raise or lower the signal
Method in brief: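 PAI-1 biomarker levels in treated human bronchial epithelial cells are determined by ELISA at 24 h. Both increases and decreases relative to DMSO are fitted.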

[5] = read-out: Urokinase-type plasminogen activator receptor (uPAR), PLAUR (gene 5329); experiment: BSK_BE3C_uPAR: BioMAP Diversity Plus: BE3C Assay for Urokinase-type plasminogen activator receptor (uPAR) Biomarker Activity (AID 2283039); conditions: primary human bronchial epithelial cells; actives raise or lower the signal;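 on outcome: cells exposed to compound for one day before measurement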
Method in brief: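 A uPAR ELISA serves as the readout, taken 24 h after treating primary human bronchial epithelial cells. Responses in either direction are fitted against DMSO, which defines baseline activity.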

[6] = read-out: Interleukin-6 (IL6), IL6 (gene 3569); experiment: BSK_CASM3C_IL6: BioMAP Diversity Plus: CASM3C Assay for Interleukin-6 (IL6) Biomarker Activity for (AID 2283040); conditions: primary human coronary artery smooth muscle cells; actives raise or lower the signal
[7] = read-out: Interleukin-8 (IL8), CXCL8 (gene 3576); experiment: BSK_CASM3C_IL8: BioMAP Diversity Plus: CASM3C Assay for Interleukin-8 (IL8) Biomarker Activity (AID 2283042); conditions: primary human coronary artery smooth muscle cells; actives raise or lower the signal;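 further: IL-8 protein level quantified by ELISA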
[8] = read-out: Low-density lipoprotein receptor (LDLR), LDLR (gene 3949); experiment: BSK_CASM3C_LDLR: BioMAP Diversity Plus: CASM3C Assay for Low-density lipoprotein receptor (LDLR) Biomarker Activity (AID 2283045); conditions: primary human coronary artery smooth muscle cells; actives raise or lower the signal;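 further: LDLR protein level on the cell surface quantified by ELISA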
[9] = read-out: Monocyte Chemoattractant Protein-1 (MCP1), CCL2 (gene 6347); experiment: BSK_CASM3C_MCP1: BioMAP Diversity Plus: CASM3C Assay for Monocyte Chemoattractant Protein-1 (MCP1) Biomarker Activity (AID 2283046); conditions: primary human coronary artery smooth muscle cells; actives raise or lower the signal;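 further: MCP-1 level quantified by ELISA 24 h after dosing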
[10] = BSK_CASM3C_Proliferation: Cell Proliferation Assessment in the BioMAP Diversity Plus: CASM3C Assay (AID 2283047); conditions: primary human coronary artery smooth muscle cells;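 further: sulforhodamine B total protein stain as relative cell number at 560 nm; sub-confluent cells exposed 48 h before staining; fitted both ways against DMSO so gain or loss of cell number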
[11] = read-out: Monokine induced gamma interferon (MIG), CXCL9 (gene 4283); experiment: BSK_CASM3C_MIG: BioMAP Diversity Plus: CASM3C Assay for Monokine induced gamma interferon (MIG) Biomarker Activity (AID 2283048); conditions: primary human coronary artery smooth muscle cells; actives raise or lower the signal
[12] = read-out: serum amyloid A (SAA), SAA1 (gene 6288); experiment: BSK_CASM3C_SAA: BioMAP Diversity Plus: CASM3C Assay for serum amyloid A (SAA) Biomarker Activity (AID 2283049); conditions: primary human coronary artery smooth muscle cells; actives raise or lower the signal;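 further: SAA protein level quantified by ELISA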
[13] = read-out: Tissue Factor, F3 (gene 2152); experiment: BSK_CASM3C_TissueFactor: BioMAP Diversity Plus: CASM3C Assay for Tissue Factor Biomarker Activity (AID 2283052); conditions: primary human coronary artery smooth muscle cells; actives raise or lower the signal;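 further: cell surface tissue factor protein level read by ELISA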
[14] = read-out: Interferon-gamma inducible Protein 10 (IP10), CXCL10 (gene 3627); experiment: BSK_hDFCGF_IP10: BioMAP Diversity Plus: hDFCGF Assay for Interferon-gamma inducible Protein 10 (IP10) Biomarker Activity (AID 2283053); conditions: primary human foreskin fibroblasts; actives raise or lower the signal
Method in brief: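 IP-10 levels, quantified by ELISA, are taken from human foreskin fibroblast cultures 24 h after chemical treatment, with DMSO serving as negative control and baseline for bidirectional analysis.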

[15] = read-out: Urokinase-type plasminogen activator receptor (uPAR), PLAUR (gene 5329); experiment: BSK_CASM3C_uPAR: BioMAP Diversity Plus: CASM3C Assay for Urokinase-type plasminogen activator receptor (uPAR) Biomarker Activity (AID 2283054); conditions: primary human coronary artery smooth muscle cells; actives raise or lower the signal;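 further: cell-surface uPAR protein level quantified by ELISA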
[16] = read-out: Collagen III, COL3A1 (gene 1281); experiment: BSK_hDFCGF_CollagenIII: BioMAP Diversity Plus: hDFCGF Assay for Collagen III Biomarker Activity (AID 2283056); conditions: primary human foreskin fibroblasts; actives raise or lower the signal
Method in brief: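 Human foreskin primary fibroblasts were exposed to test chemicals for 24 h, after which collagen III was quantified by ELISA. Activity was fitted bidirectionally against DMSO as negative control and baseline.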

[17] = read-out: Epidermal growth factor receptor (EGFR), EGFR (gene 1956); experiment: BSK_hDFCGF_EGFR: BioMAP Diversity Plus: hDFCGF Assay for Epidermal growth factor receptor (EGFR) Biomarker Activity (AID 2283057); conditions: primary human foreskin fibroblasts; actives raise or lower the signal
Method in brief: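 Measured by ELISA: EGFR levels on primary human foreskin fibroblasts 24 h after chemical treatment, analysed relative to DMSO with bidirectional fitting.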

[18] = read-out: Interleukin-8 (IL8), CXCL8 (gene 3576); experiment: BSK_hDFCGF_IL8: BioMAP Diversity Plus: hDFCGF Assay for Interleukin-8 (IL8) Biomarker Activity (AID 2283058); conditions: primary human foreskin fibroblasts; actives raise or lower the signal
Method in brief: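 hDFCGF human dermal fibroblasts; 24 h chemical exposure; IL-8 by ELISA; bidirectional curve fit vs DMSO baseline; gain or loss of signal scored.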

[19] = BSK_hDFCGF_Proliferation: Cell Proliferation Assessment in the BioMAP Diversity Plus: hDFCGF Assay (AID 2283059); conditions: primary human foreskin fibroblasts;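 further: curves fitted for both rise and fall of signal versus DMSO baseline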
Method in brief: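 This proliferation readout used SRB total-protein staining of human foreskin fibroblasts […], normalized to DMSO with bidirectional curve fitting.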

[20] = read-out: Macrophage colony-stimulating factor (MCSF), CSF1 (gene 1435); experiment: BSK_hDFCGF_MCSF: BioMAP Diversity Plus: hDFCGF Assay for Macrophage colony-stimulating factor (MCSF) Biomarker Activity (AID 2283060); conditions: primary human foreskin fibroblasts; actives raise or lower the signal
Method in brief: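 Human foreskin primary fibroblasts were treated with test chemical for 24 h, and M-CSF was then measured by ELISA. Data were fitted bidirectionally against DMSO as the negative control and activity baseline.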

O=C1C=CC(=O)C=C1
AC50 [1]: 16.3 µM (active) and 30.9 µM (active) | outcome [2]: inactive | outcome [3]: inactive | AC50 [4]: 1.68 µM (active) and 14.6 µM (active) | outcome [5]: inactive | outcome [6]: inactive | outcome [7]: inactive | outcome [8]: inactive | outcome [9]: inactive | AC50 [10]: 30.4 µM (active) and 15.2 µM (active) | outcome [11]: inactive | outcome [12]: inactive | outcome [13]: inactive | AC50 [14]: 16.8 µM (active) and 23.7 µM (active) | outcome [15]: inactive | AC50 [16]: 20 µM (active) | outcome [17]: inactive | outcome [18]: inactive | AC50 [19]: 11.2 µM (active) and 2.81 µM (active) | AC50 [20]: 16 µM (active) and 13.5 µM (active)

O=[N+]([O-])O
outcome [1]: inactive | outcome [2]: inactive | outcome [4]: inactive | outcome [5]: inactive | outcome [6]: inactive | outcome [7]: inactive | outcome [8]: inactive | outcome [9]: inactive | outcome [10]: inactive | outcome [11]: inactive | outcome [12]: inactive | outcome [13]: inactive | outcome [14]: inactive | outcome [15]: inactive | outcome [16]: inactive | outcome [17]: inactive | outcome [18]: inactive | outcome [19]: inactive | outcome [20]: inactive

CNC(=O)Oc1cc(C)c(SC)c(C)c1
outcome [1]: inactive | outcome [2]: inactive | outcome [3]: inactive | outcome [4]: inactive | outcome [5]: inactive | outcome [6]: inactive | outcome [7]: inactive | AC50 [8]: 7.52 µM (active) | outcome [9]: inactive | AC50 [10]: 20 µM (active) | outcome [11]: inactive | outcome [12]: inactive | AC50 [13]: 8.16 µM (active) | outcome [14]: inactive | AC50 [15]: 20 µM (active) | outcome [16]: inactive | outcome [17]: inactive | outcome [18]: inactive | outcome [19]: inactive | outcome [20]: inactive

Cc1ccc(OP(=O)(Oc2ccc(C)cc2)Oc2ccc(C)cc2)cc1 (tested in a mixture with another compound)
outcome [1]: inactive | outcome [2]: inactive | outcome [3]: inactive | outcome [4]: inactive | AC50 [5]: 4.16 µM (active) | outcome [6]: inactive | outcome [7]: inactive | outcome [8]: inactive | outcome [9]: inactive | outcome [10]: inactive | outcome [11]: inactive | outcome [12]: inactive | outcome [13]: inactive | outcome [14]: inactive | AC50 [15]: 1.11 µM (active) | AC50 [16]: 12.9 µM (active) | outcome [17]: inactive | outcome [18]: inactive | AC50 [19]: 20 µM (active) | AC50 [20]: 20 µM (active)

CC1(C)[C@H](C(=O)O[C@H](C#N)c2cccc(Oc3ccccc3)c2)[C@@H]1C=C(Br)Br
outcome [1]: inactive | outcome [2]: inactive | AC50 [3]: 1.2 µM (active) | outcome [3]: inactive | outcome [4]: inactive | outcome [5]: inactive | outcome [6]: inactive | outcome [7]: inactive | outcome [8]: inactive | outcome [9]: inactive | outcome [10]: inactive | outcome [11]: inactive | outcome [12]: inactive | outcome [13]: inactive | outcome [14]: inactive | outcome [15]: inactive | AC50 [16]: 7.51 µM (active) and 4.58 µM (active) | outcome [17]: inactive | outcome [18]: inactive | outcome [19]: inactive | outcome [20]: inactive

COCC(=O)N(c1c(C)cccc1C)N1CCOC1=O
outcome [1]: inactive | outcome [2]: inactive | outcome [3]: inactive | outcome [4]: inactive | outcome [5]: inactive | outcome [6]: inactive | outcome [7]: inactive | outcome [8]: inactive | outcome [9]: inactive | outcome [10]: inactive | outcome [11]: inactive | outcome [12]: inactive | outcome [13]: inactive | outcome [14]: inactive | outcome [15]: inactive | outcome [16]: inactive | outcome [17]: inactive | outcome [18]: inactive | outcome [19]: inactive | outcome [20]: inactive

c1ccc(Nc2ccc3ccccc3c2)cc1
AC50 [1]: 20 µM (active) | outcome [2]: inactive | outcome [3]: inactive | AC50 [4]: 20 µM (active) | outcome [5]: inactive | outcome [6]: inactive | outcome [7]: inactive | outcome [8]: inactive | outcome [9]: inactive | AC50 [10]: 31.7 µM (active) | outcome [11]: inactive | outcome [12]: inactive | outcome [13]: inactive | AC50 [14]: 36.2 µM (active) | outcome [15]: inactive | AC50 [16]: 30.7 µM (active) | outcome [17]: inactive | outcome [18]: inactive | AC50 [19]: 34.9 µM (active) | AC50 [20]: 34.4 µM (active)
